Bioassay records from PubChem BioAssay.
In the library only some 0.97% were active in any assay of this set; here they are far more common.
TcdB GH inh – TcdB glycohydrolase inhibition | TcdB glycohydrolase enzymatic assay, plate reader | P18177 | inhibition, % at 9.99 µM | hit rate 0.24% among 350,000; in the data active = inhibition above about 10%
UGM FP inh – inhibitors of M. tuberculosis UDP-galactopyranose mutase; P9WIQ1; purified UGM, fluorescence polarization probe displacement; inhibition, % at 10 µM; hit rate 0.06% among 320,000; in the data active = inhibition above about 10%, passing the limit was not always enough; inconclusive = no clear call, values can overlap the other calls
MazF activator – MazEF (E. coli) toxin RNase activation; hit rate 0.32% among 350,000; FAM/BHQ RNA-DNA oligo cleavage fluorescence, 5 h; activation, % at 20 µM; AID 504720; in the data active = activation above about 50%
RecA splice inh – inhibitors of M. tuberculosis RecA intein splicing. cell-free RecA intein splicing, fluorescence. inhibition, % (no concentration beside the values). hit rate 0.75% among 290,000. AID 2221; in the data active = inhibition above about 30%; inconclusive = no clear call, values can overlap the other calls;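 note: 0% = vehicle wells and 100% = reference inhibitor control wells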
Rv3671c inh – inhibits the M. tuberculosis serine protease Rv3671c; inhibition, % at 5.96 µM; hit rate 0.048% among 320,000; P9WHR9; in the data active = inhibition above about 38%;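 note: extracellular domain of Rv3671c used as enzyme; 0% = enzyme with DMSO and 100% = no enzyme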
Mtb betalactam – beta-lactam sensitization of Mtb H37Rv; M. tuberculosis H37Rv growth with meropenem, percent inhibition; inhibition, % at 25 µM; hit rate 0.27% among 330,000; call rule not given here;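 note: growth measured after seven days incubation then overnight dye step; 0% = bacteria only wells and 100% = bacteria with antibiotic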
* hit, by the source's call; ? = inconclusive; nt = no result shown.

SMILES	TcdB GH inh	UGM FP inh	MazF activator	RecA splice inh	Rv3671c inh	Mtb betalactam
COCc1[nH]nc2c1C(c1ccccc1OC)C(C#N)=C(N)O2 (configuration not stated)	nt	2.3	8.1	61.7*	-1.1	0.4
COc1cccc(CC(=O)OCC(=O)Nc2c(C)nn(-c3ccccc3)c2C)c1	10.9*	nt	11.7	nt	nt	nt
Cc1nccn1-c1c([N+](=O)[O-])c(=O)n(C)c2ccccc12	1.0	1.7	7.7	44.8*	7.8	4.9
COCCNC(=O)C[C@H]1C[C@H]2c3cc(NS(C)(=O)=O)ccc3O[C@H]2[C@@H](CO)O1	-0.8	nt	nt	nt	nt	nt
O=[N+]([O-])c1cccc(/C=C/c2nc(C=Nc3ccccc3)c(O)o2)c1	3.5	3.2	133.1*	-2.6	1.7	-5.2
Cc1ccc(-n2nnnc2CCl)cc1	0.6	nt	5.4	46.2*	nt	nt
COc1ccc2nc(C)cc(SCC(=O)N/N=C/c3cccc4ccccc34)c2c1	nt	-3.2	54.8*	0.9	-4.0	-1.2
Cc1cnc(C(=O)OCC(=O)Nc2ccc(OCc3ccccc3)cc2)cn1	12.6*	1.9	2.1	nt	-11.7	-1.7
C[C@@H]1CC=C[C@H]2[C@H]1C(=O)N(Cc1ccccc1)[C@H]2c1ccc(F)c(/C=C/c2ccccc2)c1	-0.2	-0.2	-2.2	2.6	-14.5	-1.3
Cc1noc(C)c1NC(=O)N(C)C[C@H]1Oc2ccc(NS(=O)(=O)c3ccccc3)cc2CC(=O)N([C@H](C)CO)C[C@@H]1C	0.2	nt	nt	nt	nt	nt
CCCCN(C)c1c(C)nc2ccc(C(=O)NCc3cccs3)cn12	17.8*	nt	nt	nt	nt	nt
COc1ccccc1C#Cc1ccc([C@@H]2[C@@H](CO)N3CCCCN(CCC(F)(F)F)C[C@@H]23)cc1	2.4	nt	nt	nt	nt	nt
O=C(C[C@@H]1C=C[C@H](NC(=O)Nc2cc(F)ccc2F)[C@H](CO)O1)NCc1ccc2c(c1)OCO2	0.6	nt	nt	nt	nt	nt
O=C1CN(S(=O)(=O)c2cccc(F)c2)C[C@H]2[C@H](c3ccc(C4=CCCC4)cc3)[C@@H](CO)N12	0.1	nt	nt	nt	nt	nt
CC(/C=N/n1c(-c2ccc(C)cc2)n[nH]c1=S)=C\c1ccco1	nt	0.7	-1.6	8.5	-14.7	8.7
O=C(C[C@@H]1C[C@H]2c3cc(NC(=O)c4ccc5c(c4)OCO5)ccc3O[C@H]2[C@@H](CO)O1)NCc1cc(F)ccc1F	-0.2	nt	nt	nt	nt	nt
CCCNC(=O)C1CC(=O)N(c2ccc(OCC)cc2)C1 (configuration not stated)	11.1*	-0.5	-1.4	nt	2.4	-1.8
CNC(=O)C[C@H]1CC[C@@H]2[C@@H](COc3ccc(NC(=O)c4ccc(OC)cc4)cc3C(=O)N2C)O1	12.4*	nt	nt	nt	nt	nt
COc1ccc(OC)c(N=c2oc3c(OC)cccc3cc2C(=O)NCc2ccco2)c1	nt	0.0	75.5*	-1.9	2.4	6.4
c1cc(-c2ccc(C3[C@H]4CNC[C@@H]3N4CC3CCCC3)cc2)ccn1 (some centres not stated)	0.0	nt	nt	nt	nt	nt
CCOc1ccccc1NC(=O)Nc1ccc2c(c1)OCO2	-2.1	1.6	6.8	-2.5	-3.7	3.8
CN1CCN(S(=O)(=O)c2ccc(Sc3nnnn3-c3ccccc3)c([N+](=O)[O-])c2)CC1	0.3	2.4	2.7	15.2	-7.1	48.6
COc1ccc(OC(=O)N(C)C[C@H]2OCc3ccccc3-c3ccccc3C(=O)N([C@H](C)CO)C[C@@H]2C)cc1	-0.4	nt	nt	nt	nt	nt
CCn1cc(C(=O)O)c(=O)c2cc(F)c(N3CCN(C(=S)NC(=O)c4ccccc4Br)CC3)cc21	10.2*	-1.5	2.8	-3.3	-5.0	26.1
CC(=O)Nc1c(Br)cc2c(c1Br)C(=O)c1ccccc1-2	0.6	nt	6.1	nt	nt	nt
OC[C@@H]1[C@@H](c2ccccc2)C2(CN(Cc3ccc4c(c3)OCO4)C2)N1Cc1ccccc1	-0.8	nt	nt	nt	nt	nt
O=C(CSc1cccc2cccnc12)N/N=C/c1ccc(F)cc1	11.1*	-0.5	7.5	-8.3	1.2	2.1
COc1cc(C(=O)NS(=O)(=O)c2ccccc2C)ccc1Cc1cn(C)c2ccc(NC(=O)OC3CCCC3)cc12	nt	-1.6	nt	37.8*	-69.5	3.6
COc1ccc(S(=O)(=O)Nc2cc(C(C)C)c(O)cc2C)cc1	nt	2.5	7.2	-0.1	-4.7	-5.2
CN(CC(=O)Nc1ccccc1Cl)CC(=O)c1c(N)n(Cc2ccccc2)c(=O)n(C)c1=O	0.1	-0.3	66.5*	nt	2.0	-2.6
